# Test results published in PubChem BioAssay.
# Where “and” joins values, the source holds several entries; their conditions need not be identical. Equal entries are not always repeated. Records with an inconclusive call do not appear. Calls of active or inactive are those of the source. Unless noted, cut-off not given; nearly all actives show AC50 up to about 26 µM.
# Key:
# [1] = growth inhibition of DIPG glioma cells, dose response, cell-based, SU-DIPG-XVII, MIPE5.0, CellTiter-Glo, qHTS (AID 1347060); conditions: SU-DIPG-XVII viability, CellTiter-Glo ATP luminescence;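 on AC50: cells exposed to compound for 48 hours before viability readout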
# [2] = growth inhibition of DIPG glioma cells, dose response, cell-based, SU-DIPG-XIII, MIPE4.0, CellTiter-Glo, qHTS (AID 1347061; cut-off not given, nearly all actives have AC50 up to about 37 µM;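 further: cells exposed to compound for 48 hours before readout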); conditions: SU-DIPG-XIII viability, CellTiter-Glo ATP luminescence
# [3] = viability loss in pontine glioma line – cell-based, SU-DIPG-XXV, MIPE5.0, CellTiter-Glo, qHTS, dose response (AID 1347065); conditions: CellTiter-Glo ATP luminescence;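 further: cells exposed to compound for 48 hours before ATP readout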
# [4] = SU-DIPG-VI glioma cell viability, MIPE4.0 library, CellTiter-Glo luminescence, qHTS (AID 1347066; cut-off not given, nearly all actives have AC50 up to about 30 µM;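 further: cells exposed to compound for 48 hours before readout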); conditions: CellTiter-Glo ATP luminescence
# [5] = JHH-DIPG-1 glioma cell viability, MIPE5.0 library, CellTiter-Glo luminescence, qHTS (AID 1347067); conditions: JHH-DIPG-1 glioma viability, CellTiter-Glo ATP luminescence;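 further: cells exposed to compound for 48 hours before readout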
# [6] = SU-DIPG-XXV glioma cell viability, MIPE5.0 library, qHTS (AID 1347068; cut-off not given, nearly all actives have IC50 up to about 30 µM;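 on IC50: cells exposed to compound for 48 hours before viability readout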)
# [7] = modifiers of HSF1 nuclear foci, imaging, Selleck Cancer Library (AID 1347162; in the data active means plate-normalised HSF1 focus index below about 0.46); conditions: human cells, at 10 µM; SSMD: measured here: HSF1 foci SSMD mean; cell count: measured here: cell number; plate-normalised HSF1 focus index: stronger effect = lower value
# [8] = growth inhibition of DIPG glioma cells, dose response, cell-based, SU-DIPG-IV, MIPE4.0, CellTiter-Glo, qHTS (AID 1347063; cut-off not given, nearly all actives have AC50 up to about 30 µM;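 further: compound exposure lasted 48 hours before the viability readout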); conditions: SU-DIPG-IV viability, CellTiter-Glo ATP luminescence
# [9] = growth inhibition of DIPG glioma cells, dose response, cell-based, SU-DIPG-XIII, MIPE5.0, CellTiter-Glo, qHTS (AID 1347064; cut-off not given, nearly all actives have AC50 up to about 23 µM;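 on AC50: cells exposed to compound for 48 hours before the viability read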); conditions: SU-DIPG-XIII viability, CellTiter-Glo ATP luminescence
# [10] = sensitizers of A549 cells to miR-34 induction, primary screen, imaging, A549 dox-inducible miR-34, nuclei and caspase counts (AID 1347080;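 active means compounds whose cell count with miR-34 switched on is under 0.7 times the count with it off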); conditions: A549 miR-34 inducible, Hoechst nuclei count, 48 h
# [11] = survival rescue of mitochondrial mutant cells in low glucose, primary screen, MELAS cybrids, Rieske KO mouse fibroblasts, CellTiter-Glo (AID 1508586;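 active means mean z-score across replicates of 1.96 or higher in either the MELAS or the Rieske mutant cell line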;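 further: z relative to plate mean and SD of compound and empty wells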)
# [12] = stronger effect = lower value, cell number ratio, induced over uninduced
# [13] = measured here: relative caspase fold change +Dox/-Dox
# [14] = measured here: total cells with miR-34 induction, stronger effect = lower value
# [15] = measured here: total cells without miR-34 induction
structure (smiles),measurement,setting,value
CN[C@@H](C)C(=O)N[C@H]1CN(C(=O)CC(C)C)CC[C@H]2CC[C@@H](C(=O)NC(c3ccccc3)c3ccccc3)N2C1=O,outcome,[1],inactive
same,outcome,[2],inactive
same,outcome,[3],inactive
same,outcome,[4],inactive
same,outcome,[5],inactive
same,outcome,[6],inactive
same,SSMD,[7],2.71
same,cell count,[7],7260
same,plate-normalised HSF1 focus index,[7],1.1 (inactive)
Nc1nc(=O)n([C@H]2C[C@H](O)[C@@H](CO)O2)cc1F,outcome,[1],inactive
same,outcome,[2],inactive
same,outcome,[8],inactive
same,outcome,[3],inactive
same,outcome,[4],inactive
same,outcome,[5],inactive
same,outcome,[6],inactive
Cc1c[nH]c(/C=C2\C(=O)Nc3ccccc32)c1CCC(=O)O,AC50,[1],14.8 µM (active)
same,AC50,[2],5.9 µM (active)
same,AC50,[3],10.5 µM (active)
same,outcome,[4],inactive
same,AC50,[5],16.6 µM (active)
C/C=C/C/C=C/CCC(=O)[C@H]1O[C@H]1C(N)=O,AC50,[1],20.9 µM (active)
same,outcome,[2],inactive
same,AC50,[9],20.9 µM (active)
same,outcome,[4],inactive
same,AC50,[5],23.5 µM (active)
same,fold change,[10]; [12],0.809 (inactive) and 1.05 (inactive)
same,fold change,[10]; [13],2.34 and 1.07
same,cell count,[10]; [14],532 and 6420
same,cell count,[10]; [15],658 and 6130
C/C=C/C[C@@H](C)C(=O)[C@H]1C(=O)N[C@@H](C(C)C)C(=O)N(C)CC(=O)N(C)[C@@H](CC(C)C)C(=O)N[C@@H](C(C)C)C(=O)N(C)[C@@H](CC(C)C)C(=O)N[C@@H](C)C(=O)N[C@H](C)C(=O)N(C)[C@@H](CC(C)C)C(=O)N(C)[C@@H](CC(C)C)C(=O)N(C)[C@@H](C(C)C)C(=O)N1C,AC50,[1],8.11 µM (active)
same,AC50,[2],18.7 µM (active)
same,AC50,[3],5.74 µM (active)
Cc1n[nH]c(C)c1Cc1sc2c(c1C(=O)N1C[C@H](O)CO1)c(=O)n(C)c(=O)n2CC(C)C,outcome,[1],inactive
same,outcome,[2],inactive
same,outcome,[8],inactive
same,outcome,[4],inactive
same,outcome,[5],inactive
same,outcome,[6],inactive
COc1ccc(-c2oc3c(CC=C(C)C)c(OC4O[C@H](CO)[C@@H](O)[C@H](O)[C@H]4O)cc(O)c3c(=O)c2OC2O[C@@H](C)[C@H](O)[C@@H](O)[C@H]2O)cc1 (stereo not given in full),outcome,[1],inactive
same,outcome,[2],inactive
same,AC50,[8],14.8 µM (active)
same,outcome,[3],inactive
same,AC50,[4],14.8 µM (active)
same,outcome,[5],inactive
same,outcome,[6],inactive
C[C@]12CC[C@@H]3c4ccc(O)cc4CC[C@H]3[C@@H]1[C@@H](O)[C@@H](O)[C@@H]2O,outcome,[1],inactive
same,outcome,[2],inactive
same,outcome,[8],inactive
same,outcome,[4],inactive
same,outcome,[5],inactive
same,outcome,[6],inactive
NC(=O)c1c(OCc2c(F)cc(Br)cc2F)nsc1NC(=O)NCCCCN1CCCC1,AC50,[1],4.68 µM (active)
same,AC50,[2],6.62 µM (active)
same,AC50,[9],3.32 µM (active)
same,AC50,[3],3.32 µM (active)
same,AC50,[5],18.6 µM (active)
same,IC50,[6],23.5 µM (active)
CC1=C(C(=O)Nc2cc3cn[nH]c3cc2F)C(c2ccc(C(F)(F)F)cc2)CC(=O)N1 (stereo not given),outcome,[1],inactive
same,outcome,[2],inactive
same,outcome,[8],inactive
same,outcome,[9],inactive
same,outcome,[5],inactive
same,outcome,[6],inactive
same,fold change,[10]; [12],1.03 (inactive)
same,fold change,[10]; [13],0.78
same,cell count,[10]; [14],5210
same,cell count,[10]; [15],5040
same,z-score,"[11]; MELAS cybrid survival, CellTiter-Glo 48 h, stronger effect = higher value",-0.364 (inactive)
same,z-score,"[11]; Rieske KO mouse fibroblast survival, CellTiter-Glo 72 h",0.0194
